# From PubChem BioAssay (Tox21)
# Results filed as inconclusive are left out. Where a call stands in place of a potency, no number is given. The source made the active and inactive calls. Calls follow the shape of the dose curve; as a rule, active = well fitted curve in the direction sought with a large enough effect in the repeat runs; inconclusive = weak or mixed curves; inactive = no such curve, though single readings can be large; an effect the other way counts as inactive or inconclusive.
# Assay: qHTS assay to identify small molecule antagonists of the androgen receptor (AR) signaling pathway using the MDA cell line - cell viability counter screen (AID 743041; also: nearly all actives have a fitted effect of over 45% in size)
# Conditions: MDA-kb2 viability, CellTiter-Fluor, 16 h, cells co-treated with R1881 androgen agonist; series mostly up to 70.3 µM
# How it was run: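 Same-well cytotoxicity was assessed by CellTiter-Fluor in MDA-kb2 AR-luc cells after 16 h of compound treatment under R1881 agonism.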
row,SMILES,Potency
1,C=C(C)C(=O)OCCCCCCCCCCCCCCCCCC,inactive
2,CC(=O)N[C@@H](CCC(N)=O)C(=O)O,inactive
3,C#CC(C)(O)CC(C)C (stereo not given),inactive
4,CC(=O)OC(C)(C)C,inactive
5,COC(=O)c1ccc(C(=O)OC)c(C(=O)OC)c1,inactive
6,CC1=CC(=O)CCC1,inactive
7,CCO[Si](CCCN=C=O)(OCC)OCC,inactive
8,COCCOC(=O)CC#N,inactive
9,Cc1nccn1CC1CCc2c(c3ccccc3n2C)C1=O (stereo not given),inactive
10,C=CC(=O)OCCCCCC,inactive
11,C=C(C)[C@H]1CC=C(C)CC1,inactive
12,CC(C=O)Cc1ccc(C(C)C)cc1 (stereo not given),inactive
13,CCCCN(CCO)CCO,inactive
14,CCCCc1ccc(N)cc1,inactive
15,COc1cc(C(=O)N2CCOCC2)cc(OC)c1OC,inactive
16,CCc1cc(S(=O)(=O)O)c2cc(C(C)C)cccc1-2,inactive
17,Cc1cc(C)c(NC(=O)CN(CC(=O)O)CC(=O)O)c(C)c1Br,inactive
18,CC(C)[N+](C)(C)CC(O)COc1cccc2ccccc12 (stereo not given),inactive

row,SMILES,Potency
1,COc1cccc(OC)c1,inactive
2,CCCCCCCCCCCCCCC,inactive
3,COC(=O)CCCC(=O)O,inactive
4,NC(=O)c1ncn([C@@H]2O[C@H](CO)[C@@H](O)[C@H]2O)c1O,inactive
5,COc1ccc(COC=O)cc1,inactive
6,OCc1ccccn1,inactive
7,Nc1ccc2cc(S(=O)(=O)O)ccc2c1,inactive
8,OCC(O)[C@@H](O)[C@H](O)[C@H](O)CO[C@H]1O[C@H](CO)[C@@H](O)[C@H](O)[C@H]1O (stereo not given in full),inactive
9,CN(C)N=Nc1ccccc1,inactive
10,CC(O)CN(CCCN(C)C)CCCN(C)C (stereo not given),inactive
11,CCC(C)OC(=O)N1CCCCC1CCO (stereo not given),inactive
12,NS(=O)(=O)c1cc(C2(O)NC(=O)c3ccccc32)ccc1Cl (stereo not given),inactive
13,N#CC1(O)CCCCC1,inactive
14,CC(C)CCCC(C)CCCC(C)CCCCC(C)CCCC(C)CCCC(C)C (stereo not given),inactive
15,CCCC=O,inactive
16,CCCc1ccccc1O,inactive
17,NC(=O)c1c(Cl)cccc1Cl,inactive
18,CC/C=C\C#N,inactive

# Assay: qHTS assay to identify small molecule antagonists of the thyroid receptor (TR) signaling pathway - cell viability counter screen (AID 743064); also: nearly all actives have a fitted effect of over 50% in size
# Conditions: GH3.TRE-Luc viability, CellTiter-Fluor, 24 h; series mostly up to 70.3 µM
# How it was run: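 In rat pituitary GH3.TRE-Luc reporter cells co-exposed to compound and 1 nM T3 for 23.5 h, cytotoxicity was assessed with CellTiter-Fluor in the same wells, read by fluorescence.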
row,SMILES,Potency
1,C=C(C)C(=O)OCCCCCCCCCCCCCCCCCC,inactive
2,CC(=O)N[C@@H](CCC(N)=O)C(=O)O,inactive
3,C#CC(C)(O)CC(C)C (stereo not given),inactive
4,CC(=O)OC(C)(C)C,inactive
5,COC(=O)c1ccc(C(=O)OC)c(C(=O)OC)c1,inactive
6,CC1=CC(=O)CCC1,inactive
7,CCO[Si](CCCN=C=O)(OCC)OCC,inactive
8,COCCOC(=O)CC#N,inactive
9,Cc1nccn1CC1CCc2c(c3ccccc3n2C)C1=O (stereo not given),inactive
10,C=CC(=O)OCCCCCC,inactive
11,C=C(C)[C@H]1CC=C(C)CC1,inactive
12,CC(C=O)Cc1ccc(C(C)C)cc1 (stereo not given),inactive
13,CCCCN(CCO)CCO,inactive
14,CCCCc1ccc(N)cc1,inactive
15,COc1cc(C(=O)N2CCOCC2)cc(OC)c1OC,inactive
16,CCc1cc(S(=O)(=O)O)c2cc(C(C)C)cccc1-2,inactive
17,Cc1cc(C)c(NC(=O)CN(CC(=O)O)CC(=O)O)c(C)c1Br,inactive
18,CC(C)[N+](C)(C)CC(O)COc1cccc2ccccc12 (stereo not given),inactive

row,SMILES,Potency
1,COc1cccc(OC)c1,inactive
2,CCCCCCCCCCCCCCC,inactive
3,COC(=O)CCCC(=O)O,inactive
4,NC(=O)c1ncn([C@@H]2O[C@H](CO)[C@@H](O)[C@H]2O)c1O,inactive
5,OCc1ccccn1,inactive
6,Nc1ccc2cc(S(=O)(=O)O)ccc2c1,inactive
7,OCC(O)[C@@H](O)[C@H](O)[C@H](O)CO[C@H]1O[C@H](CO)[C@@H](O)[C@H](O)[C@H]1O (stereo not given in full),inactive
8,CN(C)N=Nc1ccccc1,inactive
9,CC(O)CN(CCCN(C)C)CCCN(C)C (stereo not given),inactive
10,CCC(C)OC(=O)N1CCCCC1CCO (stereo not given),inactive
11,NS(=O)(=O)c1cc(C2(O)NC(=O)c3ccccc32)ccc1Cl (stereo not given),inactive
12,N#CC1(O)CCCCC1,inactive
13,CC(C)CCCC(C)CCCC(C)CCCCC(C)CCCC(C)CCCC(C)C (stereo not given),inactive
14,CCCC=O,inactive
15,CCCc1ccccc1O,inactive
16,NC(=O)c1c(Cl)cccc1Cl,inactive
17,CC/C=C\C#N,inactive

# Assay: qHTS assay to identify small molecule antagonists of the thyroid receptor (TR) signaling pathway (AID 743065); also: nearly all actives have a fitted effect of over 55% in size
# Conditions: GH3.TRE-Luc, T3-stimulated luciferase inhibition, 23.5 h; series mostly up to 70.3 µM
# How it was run: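 GH3.TRE-Luc rat pituitary cells (two TREs driving luciferase) were dosed with compound, then stimulated with 1 nM T3 (final) for 23.5 h at 37 C. ONE-Glo luminescence was the read-out, with CellTiter-Fluor fluorescence as the cytotoxicity counter-screen.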
row,SMILES,Potency
1,C=C(C)C(=O)OCCCCCCCCCCCCCCCCCC,inactive
2,CC(=O)N[C@@H](CCC(N)=O)C(=O)O,inactive
3,C#CC(C)(O)CC(C)C (stereo not given),inactive
4,CC(=O)OC(C)(C)C,inactive
5,COC(=O)c1ccc(C(=O)OC)c(C(=O)OC)c1,inactive
6,CC1=CC(=O)CCC1,inactive
7,CCO[Si](CCCN=C=O)(OCC)OCC,inactive
8,COCCOC(=O)CC#N,inactive
9,C=CC(=O)OCCCCCC,inactive
10,CC(C=O)Cc1ccc(C(C)C)cc1 (stereo not given),inactive
11,CCCCN(CCO)CCO,inactive
12,CCCCc1ccc(N)cc1,inactive
13,COc1cc(C(=O)N2CCOCC2)cc(OC)c1OC,inactive
14,CCc1cc(S(=O)(=O)O)c2cc(C(C)C)cccc1-2,inactive
15,Cc1cc(C)c(NC(=O)CN(CC(=O)O)CC(=O)O)c(C)c1Br,inactive
16,CC(C)[N+](C)(C)CC(O)COc1cccc2ccccc12 (stereo not given),inactive
17,COc1cccc(OC)c1,inactive

row,SMILES,Potency
1,CCCCCCCCCCCCCCC,inactive
2,COC(=O)CCCC(=O)O,inactive
3,NC(=O)c1ncn([C@@H]2O[C@H](CO)[C@@H](O)[C@H]2O)c1O,inactive
4,COc1ccc(COC=O)cc1,inactive
5,OCc1ccccn1,inactive
6,Nc1ccc2cc(S(=O)(=O)O)ccc2c1,inactive
7,OCC(O)[C@@H](O)[C@H](O)[C@H](O)CO[C@H]1O[C@H](CO)[C@@H](O)[C@H](O)[C@H]1O (stereo not given in full),inactive
8,CN(C)N=Nc1ccccc1,inactive
9,CC(O)CN(CCCN(C)C)CCCN(C)C (stereo not given),inactive
10,CCC(C)OC(=O)N1CCCCC1CCO (stereo not given),inactive
11,NS(=O)(=O)c1cc(C2(O)NC(=O)c3ccccc32)ccc1Cl (stereo not given),inactive
12,N#CC1(O)CCCCC1,inactive
13,CC(C)CCCC(C)CCCC(C)CCCCC(C)CCCC(C)CCCC(C)C (stereo not given),inactive
14,CCCC=O,inactive
15,CCCc1ccccc1O,inactive
16,NC(=O)c1c(Cl)cccc1Cl,inactive
17,CC/C=C\C#N,inactive
